The whole screen tested about 16,000 compounds, of which about 70 (0.4%) were called active. This is one part of a sample in which actives are shown more often than they occur. Values without a mark were called inactive. Rule as the data show it: active = inhibition above about 75%; inactive = the rest.
Experiment: counter-screen for Nox1 inhibitors: inhibitors of luminol chemiluminescence (AID 1823)
Conditions: HRP/luminol/H2O2 chemiluminescence counterscreen; at 6.7 µM; hits give high values

SMILES | inhibition
COc1ccc(Cc2nnc(SC)[nH]c2=O)cc1 | 1.75%
COc1ccc(C2CC(c3cccs3)=Nc3ccccc3S2)c(Cl)c1OC (stereo not given) | -0.88%
COc1ccc(OC(=O)/C=C/c2sc3ccccc3c2C)cc1 | -0.97%
Cc1nc(C(F)(F)F)ccc1NC(=O)/C=C\C(=O)O | 1.91%
Cn1cc(Cl)c(/C=C(\C#N)C(N)=O)n1 | -6.34%
O=c1[nH]cc(Br)c(=O)[nH]1 | -0.43%
CCOC(=O)c1c[nH]n2c(=O)c3c(nc12)CCC3 | 0.29%
Cc1ccc(N=C2SC3(CC3)C(=O)N2c2ccc(C)cc2)cc1 | -0.15%
CS(=O)(=O)c1ccc(C(=O)Nc2cccc(Cl)c2)cc1 | 2.61%
CC(=O)c1cc([N+](=O)[O-])c(NC2CCCCC2)s1 | 3.91%
CC(C)(C)NC(=O)N/N=C/c1[nH]ncc1Br | -2.94%
CCCCN1Cc2c(nc3cc(-c4ccccc4)[nH]n3c2=O)C1=O | 5.15%
CC1CN(c2ccc(NC(=S)NCc3cccs3)cc2)CC(C)O1 (stereo not given) | -35.2%
CC(C)c1ccc(N2C(=O)/C(=C\c3ccc(-c4ccc([N+](=O)[O-])cc4)o3)SC2=S)cc1 | 2.47%
O=c1c2cc(-c3ccccc3)sc2nc2n1N=C(c1cccs1)CS2 | -0.02%
c1ccc2sc(-c3csc(-c4ccc5c(c4)OCCO5)n3)nc2c1 | 3.06%
O=C(O)C1CC2CC1CCC2O (stereo not given) | -5.03%
Cn1cc(Br)c(-c2cccc(NC(=O)c3ccccc3Cl)c2)n1 | -4.85%
CC(C)CC(F)Cc1cnc(=O)[nH]c1 (stereo not given) | -1.51%
CC(=O)Nc1ccc(NC(=O)c2cc(C)ccc2[N+](=O)[O-])c(C)c1 | 0.85%
CC(=O)Nc1ccc(S(=O)(=O)NNc2c(Cl)cncc2Cl)cc1Cl | 10.2%
CC(C)(C)c1ccc(C(=O)CC(N)=O)cc1 | 6.19%
CNC(=S)NNC(=O)c1cc(C)on1 | 11%
Cc1cc(C)nc(NC(=S)c2ccc(NC(=O)/C=C/C(=O)O)cc2)n1 | -2.67%

SMILES | inhibition
O=C(CSc1ccc(Cl)cc1)NCCSCc1ccco1 | -0.61%
CNC(=O)c1ccccc1Sc1ccccc1C(=O)NC | -0.03%
COc1ccc(/C(C)=N/Nc2c([N+](=O)[O-])cc(C(F)(F)F)cc2[N+](=O)[O-])cc1CC#N | -5.96%
COC(=O)c1cc(S(=O)(=O)NCc2csc(-c3cccs3)n2)oc1C | 2.46%
N/C(Cc1cccs1)=N\OC(=O)c1ccccc1 | -0.54%
O=C(NNC(=S)Nc1ccc(S(=O)(=O)N2CCCCC2)cc1)c1ccncc1 | 12.6%
CCOC(=O)c1c(NC(=S)Nc2ccccc2)sc2c1CCN(C)C2 | 0.9%
OCCNC(=S)Nc1ccccc1-c1ccccc1 | 0.57%
CC(C)(C)C(=O)NNC(=O)c1ccc(Oc2ccc(C3SCCS3)cc2)o1 | -19.4%
CCOC(=O)c1c(NC(=S)NC)sc2c1CCCC2 | 97.7% (active)
Cc1c(S(=O)(=O)c2ccc(Cl)cc2)csc1C(=O)Nc1ccc2c(c1)OCCO2 | 0.51%
Cc1nc(-c2ccc(NC(=O)COCC(=O)O)cc2)cs1 | 21.6%
CN(C)c1cc(-c2cc(Cl)sc2Cl)oc(=O)c1Cl | -5.79%
O=C(c1ccc(F)cc1)C1CCN(Cc2cn[nH]c2-c2ccccc2)CC1 | 0.3%
CSc1sc(C(N)=O)cc1C#N | -6.88%
CSc1nsc(SC)c1C(=O)Nc1cc(C(F)(F)F)cc(C(F)(F)F)c1 | 1.1%
COc1cccc(C(=O)c2sc3nsc(SCc4ccc(F)cc4)c3c2N)c1 | 9.11%
CCOC(=O)c1cc(C)n(-c2cccc([N+](=O)[O-])c2)c1-c1ccccc1 | 1.22%
O=[N+]([O-])c1ccc2c(c1)CCN2S(=O)(=O)c1ccccc1 | -4.92%
COC(=O)c1cnc(N2CCCN(C(=O)C3COc4ccccc4O3)CC2)nc1C(F)(F)F (stereo not given) | 1.21%
Cc1ccc(S(=O)(=O)NNC(=O)c2ccccc2N)cc1 | 37.9%
O=[N+]([O-])c1cc(C(F)(F)F)ccc1OCCO | -3.63%
COc1ccc2c(OC(C)=O)coc2c1 | -1.52%
O=C(O)CSC(SCC(=O)O)c1ccc2c(c1)OCO2 | 0.02%

SMILES | inhibition
O=C1Nc2ccccc2C12NNC(=S)NN2 | 7.82%
CCCCCCNC(=O)NCCCCCC | -3.83%
COC(=O)c1sc(S(C)=O)c(-c2ccon2)c1C (stereo not given) | 0.42%
O=C(Nc1ccc2c(c1)OCCO2)c1cnccn1 | 1.1%
Cn1cccc1-c1n[nH]c(=S)n1-c1ccc(Cl)cc1Cl | 2.46%
CSc1sc(NC(=O)N2CCOCC2)c(-c2ccc(Cl)cc2)c1C#N | 3.63%
CCOC(=O)c1cc(CC)sc1NC(=O)c1cccnc1Oc1ccccc1 | 0.49%
Cn1ncc(Br)c1NC(=O)C(C)(C)C | 4.37%
COc1cccc2c1c(NS(=O)(=O)c1cn(C)cn1)nn2C | -21.4%
Cc1noc(C)c1S(=O)(=O)N1CCN(C2c3ccccc3-c3ccccc32)CC1 | 0.21%
CC(C)N(C(=O)c1ccc(-c2ccccc2F)cc1)C(C)C | -5.07%
CCSC(=O)NCc1ccccc1 | -0.89%
CC(C)[C@H]1COC(c2cccc(C3=N[C@@H](C(C)C)CO3)n2)=N1 | -2.9%
O=C1c2ccccc2C(=O)N1CCCN1CCN(Cc2c(F)cccc2Cl)CC1 | -3.51%
O=C(CCSc1nc2ccccc2o1)N1CCc2cc([N+](=O)[O-])ccc21 | -3.32%
CCOC(=O)c1c(-c2ccco2)csc1NC(=O)Nc1ccc(Cl)cc1 | 3.19%
Cc1noc(C)c1C(=O)N1CCOCC1 | -1.15%
O=C(Nc1ccc(I)cc1Cl)C(=S)NCc1cccs1 | -1.16%
CC(C)(C)NC(=O)[C@@H]1C[C@@H]2CCCC[C@@H]2CN1C(=O)c1ccno1 | -0.12%
O=C(NCc1cccnc1)c1cnc2ccccc2n1 | -0.07%
CC(C)(C)c1ccc(NC(=O)c2ccco2)c(NC(=O)C(Cl)(Cl)Cl)c1 | -4.94%
O=C(Nc1ccc(Cl)cc1)c1csc(COc2ccc3nonc3c2)n1 | 3.82%
